PubChem BioAssay (NCI)
This is part of a sample that, as a whole, favours compounds with a hit. Of some 83,000 tested, about 20% had one in any assay.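 Interpretation: 100, growth as untreated; towards 0, rising growth inhibition; 0, no net growth; 0 to -100, cell death. Compounds scoring below 10 were considered active.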 A number with no mark means an inactive call. Active and inactive are the calls of the source.

test system: HL-60(TB) leukemia; test: NCI-60 one-dose screen, 48 h (100 = growth as untreated, 0 = no growth, -100 = all killed); settings: 10 µM unless noted

Q: Cc1ccc(S(=O)(=O)N(CC[C@@H]2C[C@H]2c2cc3ccccc3o2)C(=O)NC2CCCCC2)cc1 was tested. Which growth did it give?
A: The growth was 105%.

Q: With Nc1nc(Cl)cc(NCc2ccc(CNc3cc(Cl)nc(N)n3)cc2)n1 as the compound, how does the growth read?
A: Its growth is 78.7%.

Q: How did the growth turn out when CC1=C(O)C(=O)CC1 was run?
A: Its growth is 112%.

Q: COc1cc(/C=C/c2cc(/C=C/c3ccc(O)c(OC)c3)n(C(=O)c3ccc(Cl)cc3)n2)ccc1O was tested. Which growth did it give?
A: The growth was -12.4% (active).

Q: For CC(=O)c1cc(C(=O)c2ccc3c(c2)Sc2ccccc2N3)c2c(C)cccn12, which growth is on record?
A: Its growth is -4.53% (active).

Q: Which growth does the source give for NC(=NCCCOc1ccc(F)cc1)Nc1ccc(Cl)c(Cl)c1 here?
A: The growth was 48.2%.

Q: How did the growth turn out when O=C(Nc1nc(-c2ccccc2)nc2c1sc(=S)n2-c1ccccc1)C(F)(F)F was run?
A: The growth was 94.5%.

Q: With CC(=O)Nc1nc(C)c(C(=O)NNC(=O)Nc2ccccc2)s1 as the compound, how does the growth read?
A: Its growth is 108%.

Q: Which growth does the source give for COc1cc(/C=C2\CCC/C(=C\c3cc(CN4CCCCC4)c(O)c(OC)c3)C2=O)cc(CN2CCCCC2)c1O here?
A: Its growth is 92.7%.

Q: With COc1cc2c(c(OC)c1)C1c3cc(OC)ccc3NC(=O)N1CC2 (configuration not stated) as the compound, how does the growth read?
A: The growth was 66.3%.

Q: Which growth does the source give for O=C(Nc1ccc(Oc2cccc(F)c2)c(Cl)c1)c1cnccn1 here?
A: Its growth is 3.12% (active).

Q: With COc1ccc(-c2nc(SC)nc(N3CCOCC3)c2C#N)cc1 as the compound, how does the growth read?
A: The growth was 94%.
